Laboratory results taken from PubChem BioAssay (NCI).
About 79,000 compounds went through this panel and 15% of them were active in at least one assay; those are over-represented in the sample as a whole. Unmarked numbers belong to inactive results. Calls of active or inactive are those of the source. No stated cut-off is given here; in the data, active means growth inhibition above about 70%; inactive means the rest.

Assays:
[1] = NCI Yeast Anticancer Drug Screen. Data for the rad50 strain (AID 155);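 further: 0% = growth of vehicle-only cultures of the same strain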; settings: S. cerevisiae rad50 strain growth inhibition, stronger effect = higher value
How it was run: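 Compounds were tested on a yeast strain with an engineered DNA damage repair alteration; the reported value is growth inhibition normalised to vehicle treatment.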

[2] = NCI Yeast Anticancer Drug Screen. Data for the mec2-1 strain (AID 157); settings: S. cerevisiae mec2-1 strain, stronger effect = higher value
How it was run: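 Mutant yeast (mec2-1) grown with compound; growth inhibition relative to vehicle control reported.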

[3] = NCI Yeast Anticancer Drug Screen. Data for the sgs1 mgt1 strain (AID 161);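 further: 0% = growth of cultures given vehicle only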; settings: S. cerevisiae sgs1 mgt1 strain, stronger effect = higher value
How it was run: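 Growth of a repair-deficient yeast mutant was monitored after compound treatment and expressed as inhibition relative to vehicle-treated cultures.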

[4] = NCI Yeast Anticancer Drug Screen. Data for the cln2 rad14 strain (AID 165);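 further: 0% = growth equal to vehicle treated cultures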; settings: S. cerevisiae cln2 rad14 strain, stronger effect = higher value
How it was run: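 Readout is yeast growth inhibition versus vehicle-treated controls, using a strain with cln2 and rad14 alterations exposed to compound.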

[5] = NCI Yeast Anticancer Drug Screen. Data for the bub3 strain (AID 167); settings: S. cerevisiae bub3 mutant strain, stronger effect = higher value
How it was run: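 Growth of a checkpoint-deficient yeast mutant is measured after compound exposure. Values represent inhibition relative to vehicle.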

[6] = NCI Yeast Anticancer Drug Screen. Data for the mlh1 rad18 strain (AID 175); settings: S. cerevisiae mlh1 rad18 strain growth inhibition, stronger effect = higher value
How it was run: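 Genetically defined yeast (DNA repair-deficient) exposed to compounds; growth inhibition determined relative to vehicle.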

[7] = at 5.0 µM (retest, dose inferred, filed as 0.5)
[8] = at 50.0 µM (retest, dose inferred, filed as 5.0)

SMILES	growth inhibition [1, 7]	growth inhibition [1, 8]	growth inhibition ([1]; at 50.0 µM)	growth inhibition [2, 7]	growth inhibition [2, 8]	growth inhibition ([2]; at 50.0 µM)	growth inhibition [3, 7]	growth inhibition [3, 8]	growth inhibition ([3]; at 50.0 µM)	growth inhibition [4, 7]	growth inhibition [4, 8]	growth inhibition ([4]; at 50.0 µM)	growth inhibition [5, 7]	growth inhibition [5, 8]	growth inhibition ([5]; at 50.0 µM)	growth inhibition [6, 7]	growth inhibition [6, 8]	growth inhibition ([6]; at 50.0 µM)
[Cl][Pt+2][Cl].[NH-]c1cc2ccccc2cc1[NH-]	2%	0%	64.5%	-34%	16%	51.4%	0%	1%	69.2%	1%	17%	45%	0%	14%	20.4%	0%	-24%	76.2% (active)
CCCCCCCCCCCCCC1OC(=O)C(C)=C1C(=O)O (stereo not given)	-10%	50%	72.6% (active)	-7%	73% (active)	26.9%	-2%	60%	47.5%	-65%	59%	10.6%	-17%	-25%	27.4%	-10%	74% (active)	61.9%
Cc1ccc2ccc3c(CCN(C)C)cc4c(c3c2c1O)OCO4	-1%	22%	90.8% (active)	-4%	57%	67.3%	-1%	75% (active)	91.2% (active)	-1%	64%	95.2% (active)	-2%	86% (active)	92.5% (active)	-5%	53%	94.3% (active)
O=C1CN(CCN2CCOCC2)CC(=O)N2Cc3ccccc3CN12	12%	38%	61.6%	7%	55%	24.1%	27%	41%	66.5%	3%	46%	62.6%	6%	35%	68.5%	29%	64%	44.2%
c1ccc2sc(SSN3CCOCC3)nc2c1	78% (active)	99% (active)	94.4% (active)	28%	98% (active)	89.2% (active)	18%	99% (active)	66.8%	76% (active)	97% (active)	96.3% (active)	64%	98% (active)	86.4% (active)	34%	99% (active)	94% (active)
CCOC(CCl)Oc1c(C(C)C)cc(C(C)C)c(Cl)c1C (stereo not given)	0%	20%	97.5% (active)	-1%	57%	96.7% (active)	1%	49%	97.7% (active)	4%	26%	96.7% (active)	-3%	19%	97.3% (active)	-1%	27%	95% (active)
Cc1ccc2sc3ccc(N)cc3c(=O)c2c1	27%	84% (active)	62.6%	24%	74% (active)	31.6%	26%	89% (active)	60.6%	26%	58%	43.7%	25%	95% (active)	66.2%	27%	92% (active)	81.8% (active)
CCCCCCCCCCCCCCCC[N+](C)(C)C(C)c1ccccc1 (stereo not given)	98% (active)	98% (active)	90.5% (active)	98% (active)	99% (active)	90.7% (active)	99% (active)	99% (active)	90.5% (active)	99% (active)	99% (active)	86% (active)	98% (active)	98% (active)	92.6% (active)	98% (active)	97% (active)	91.8% (active)
CCCC(CCC)NCCOC(=O)C(CC)c1ccccc1 (stereo not given)	3%	42%	88% (active)	-5%	23%	15.9%	12%	63%	88.3% (active)	-35%	62%	55.9%	7%	75% (active)	49.6%	4%	47%	75% (active)
CCCCN(CC(O)c1ccc(Cl)cc1)c1ccccc1 (stereo not given)	-1%	99% (active)	98.8% (active)	-2%	99% (active)	98.8% (active)	-6%	98% (active)	98.8% (active)	1%	93% (active)	98.5% (active)	1%	98% (active)	95% (active)	1%	99% (active)	96.7% (active)
